Data reported in the supplement of paper PMC7411054.
Counter-ions that a name gives are not always drawn.

Experiments:
Test in all cases: phenotypically active (imaging signature differs from DMSO and reproducible) at any of 0.3-9 uM (binary (1 = active, 0 = inactive)); higher = active
Details in all cases: treatment time: 24 h
[1] = test system: A549-ACTB-RAB5A
In short: (§1)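 The reporter lines, fifteen in total and built by gene editing in A549, HepG2 and WPMY1 cells, used BFP for segmentation alongside GFP and RFP/FusionRed markers. Each was treated at 0.3, 1, 3 or 9 µM for 24 h in four wells and then imaged live, with live-cell features normalised to solvent control wells. Deviation meant ≥3 of 4 wells beyond the 95th percentile of control Euclidean distances; reproducibility meant a median replicate Pearson correlation above the 95th percentile of non-replicates. Only conditions meeting both were scored as phenotypically active.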

[2] = test system: A549-CANX-COX4
In short: as §1

[3] = test system: A549-GM130-SQSTM1
In short: as §1

[4] = test system: A549-TP53BP1-CLTA
In short: as §1

[5] = test system: A549-TUBA1B-RELA
In short: as §1

[6] = test system: HepG2-ACTB-RAB5A
In short: as §1

[7] = test system: HepG2-CANX-COX4
In short: as §1

[8] = test system: HepG2-GM130-SQSTM1
In short: as §1

[9] = test system: HepG2-TP53BP1-CLTA
In short: as §1

[10] = test system: HepG2-TUBA1B-RELA
In short: as §1

[11] = test system: WPMY1-ACTB-RAB5A
In short: as §1

[12] = test system: WPMY1-CANX-COX4
In short: as §1

[13] = test system: WPMY1-GM130-SQSTM1
In short: as §1

[14] = test system: WPMY1-TP53BP1-CLTA
In short: as §1

[15] = test system: WPMY1-TUBA1B-RELA
In short: as §1

Measured: phenotypically active

CN1CCN2c3ncccc3Cc3ccccc3C2C1 (stereo not given) [Mirtazapine]
inactive: [1] 0 | [2] 0 | [3] 0 | [4] 0 | [5] 0 | [6] 0 | [7] 0 | [8] 0 | [9] 0 | [10] 0 | [11] 0 | [12] 0 | [13] 0 | [14] 0 | [15] 0

Cc1cccc(Nc2cc(Cl)nc(SCC(=O)O)n2)c1C
inactive: [1] 0 | [2] 0 | [3] 0 | [4] 0 | [5] 0 | [6] 0 | [7] 0 | [8] 0 | [9] 0 | [10] 0 | [11] 0 | [12] 0 | [13] 0 | [14] 0 | [15] 0

CN(C)CCOC(=O)C(c1ccccc1)C1(O)CCCC1 (stereo not given) [cyclopentolate]
inactive: [1] 0 | [2] 0 | [3] 0 | [4] 0 | [5] 0 | [6] 0 | [7] 0 | [8] 0 | [9] 0 | [10] 0 | [11] 0 | [12] 0 | [13] 0 | [14] 0 | [15] 0

CCCN(CCC)CCc1cccc2c1CC(=O)N2 [ropinirole]
inactive: [1] 0 | [2] 0 | [3] 0 | [4] 0 | [5] 0 | [6] 0 | [7] 0 | [8] 0 | [9] 0 | [10] 0 | [11] 0 | [12] 0 | [13] 0 | [14] 0 | [15] 0

CC(=O)[C@H]1CC[C@H]2[C@@H]3CCC4=CC(=O)CC[C@]4(C)[C@H]3CC[C@]12C [progesterone]
inactive: [1] 0 | [2] 0 | [3] 0 | [4] 0 | [5] 0 | [6] 0 | [7] 0 | [8] 0 | [9] 0 | [10] 0 | [11] 0 | [12] 0 | [13] 0 | [14] 0 | [15] 0

CO[C@H]1C=CO[C@@]2(C)Oc3c(C)c(O)c4c(O)c(c5c(nc6cc(C)ccn65)c4c3C2=O)NC(=O)C(C)=CC=C[C@H](C)[C@H](O)[C@@H](C)[C@@H](O)[C@@H](C)[C@H](OC(C)=O)[C@@H]1C [Rifaximin]
inactive: [1] 0 | [2] 0 | [3] 0 | [4] 0 | [5] 0 | [6] 0 | [7] 0 | [8] 0 | [9] 0 | [10] 0 | [11] 0 | [12] 0 | [13] 0 | [14] 0 | [15] 0

O=c1ncccn1[C@@H]1O[C@H](CO)[C@@H](O)[C@H]1O [Zebularine]
inactive: [1] 0 | [2] 0 | [3] 0 | [4] 0 | [5] 0 | [6] 0 | [7] 0 | [8] 0 | [9] 0 | [10] 0 | [11] 0 | [12] 0 | [13] 0 | [14] 0 | [15] 0

COc1ccc(CN(CCN(C)C)c2ccccn2)cc1 [mepyramine]
inactive: [1] 0 | [2] 0 | [3] 0 | [4] 0 | [5] 0 | [6] 0 | [7] 0 | [8] 0 | [9] 0 | [10] 0 | [11] 0 | [12] 0 | [13] 0 | [14] 0 | [15] 0

CS(=O)(=O)OCCCCOS(C)(=O)=O [busulfan]
inactive: [1] 0 | [2] 0 | [3] 0 | [4] 0 | [5] 0 | [6] 0 | [7] 0 | [8] 0 | [9] 0 | [10] 0 | [11] 0 | [12] 0 | [13] 0 | [14] 0 | [15] 0

C[C@H](NCCc1ccc(O)cc1)[C@H](O)c1ccc(O)cc1 [ritodrine]
inactive: [1] 0 | [2] 0 | [3] 0 | [4] 0 | [5] 0 | [6] 0 | [7] 0 | [8] 0 | [9] 0 | [10] 0 | [11] 0 | [12] 0 | [13] 0 | [14] 0 | [15] 0

C[N+](C)(C)CCOC(N)=O [Carbamoylcholine chloride]
inactive: [1] 0 | [2] 0 | [3] 0 | [4] 0 | [5] 0 | [6] 0 | [7] 0 | [8] 0 | [9] 0 | [10] 0 | [11] 0 | [12] 0 | [13] 0 | [14] 0 | [15] 0

C[C@]12CC[C@@H]3c4ccc(OS(=O)(=O)O)cc4CC[C@H]3[C@@H]1CCC2=O [estrone sulfuric acid]
inactive: [1] 0 | [2] 0 | [3] 0 | [4] 0 | [5] 0 | [6] 0 | [7] 0 | [8] 0 | [9] 0 | [10] 0 | [11] 0 | [12] 0 | [13] 0 | [14] 0 | [15] 0

C#C[C@]1(O)CC[C@H]2[C@@H]3CCC4=CC(=NO)CC[C@@H]4[C@H]3CC[C@@]21CC [norelgestromin]
inactive: [1] 0 | [2] 0 | [3] 0 | [4] 0 | [5] 0 | [6] 0 | [7] 0 | [8] 0 | [9] 0 | [10] 0 | [11] 0 | [12] 0 | [13] 0 | [14] 0 | [15] 0

NS(=O)(=O)c1cc2c(cc1Cl)N=C(CSCc1ccccc1)NS2(=O)=O [benzthiazide]
inactive: [1] 0 | [2] 0 | [3] 0 | [4] 0 | [5] 0 | [6] 0 | [7] 0 | [8] 0 | [9] 0 | [10] 0 | [11] 0 | [12] 0 | [13] 0 | [14] 0 | [15] 0

CNS(=O)(=O)CCc1ccc2[nH]cc(C3CCN(C)CC3)c2c1 [naratriptan]
inactive: [1] 0 | [2] 0 | [3] 0 | [4] 0 | [5] 0 | [6] 0 | [7] 0 | [8] 0 | [9] 0 | [10] 0 | [11] 0 | [12] 0 | [13] 0 | [14] 0 | [15] 0

CCCCN1CCCCC1C(=O)Nc1c(C)cccc1C (stereo not given) [bupivacaine]
inactive: [1] 0 | [2] 0 | [3] 0 | [4] 0 | [5] 0 | [6] 0 | [7] 0 | [8] 0 | [9] 0 | [10] 0 | [11] 0 | [12] 0 | [13] 0 | [14] 0 | [15] 0

CC(c1cc2ccccc2s1)N(O)C(N)=O (stereo not given) [zileuton]
inactive: [1] 0 | [2] 0 | [3] 0 | [4] 0 | [5] 0 | [6] 0 | [7] 0 | [8] 0 | [9] 0 | [10] 0 | [11] 0 | [12] 0 | [13] 0 | [14] 0 | [15] 0

CC(C)[C@](O)(c1ccc2cc(OC(F)F)c(OC(F)F)cc2c1)c1c[nH]nn1
inactive: [1] 0 | [2] 0 | [3] 0 | [4] 0 | [5] 0 | [6] 0 | [7] 0 | [8] 0 | [9] 0 | [10] 0 | [11] 0 | [12] 0 | [13] 0 | [14] 0 | [15] 0

CC(=O)c1ccc(S(=O)(=O)NC(=O)NC2CCCCC2)cc1 [acetohexamide]
inactive: [1] 0 | [2] 0 | [3] 0 | [4] 0 | [5] 0 | [6] 0 | [7] 0 | [8] 0 | [9] 0 | [10] 0 | [11] 0 | [12] 0 | [13] 0 | [14] 0 | [15] 0

O=C(Nc1cccc(Br)c1)c1cccc(S(=O)(=O)N2CCCCCC2)c1
inactive: [1] 0 | [2] 0 | [3] 0 | [4] 0 | [5] 0 | [6] 0 | [7] 0 | [8] 0 | [9] 0 | [10] 0 | [11] 0 | [12] 0 | [13] 0 | [14] 0 | [15] 0

Cc1ccc(-c2cc(C(F)(F)F)nn2-c2ccc(S(N)(=O)=O)cc2)cc1 [celecoxib]
inactive: [1] 0 | [2] 0 | [3] 0 | [4] 0 | [5] 0 | [6] 0 | [7] 0 | [8] 0 | [9] 0 | [10] 0 | [11] 0 | [12] 0 | [13] 0 | [14] 0 | [15] 0

C[C@@H]1O[C@@H](O[C@H]2[C@H](Oc3cc(O)c4c(c3)O[C@H](c3ccc(O)cc3)CC4=O)O[C@H](CO)[C@@H](O)[C@@H]2O)[C@H](O)[C@H](O)[C@H]1O [Naringin hydrate]
inactive: [1] 0 | [2] 0 | [3] 0 | [4] 0 | [5] 0 | [6] 0 | [7] 0 | [8] 0 | [9] 0 | [10] 0 | [11] 0 | [12] 0 | [13] 0 | [14] 0 | [15] 0

NCCNS(=O)(=O)c1ccc(Cl)c2ccncc12 [CKI 7 dihydrochloride]
inactive: [1] 0 | [2] 0 | [3] 0 | [4] 0 | [5] 0 | [6] 0 | [7] 0 | [8] 0 | [9] 0 | [10] 0 | [11] 0 | [12] 0 | [13] 0 | [14] 0 | [15] 0

CCOC(=O)CCNc1cc(N2CCc3ccccc3CC2)nc(-c2cccnc2)n1
inactive: [1] 0 | [2] 0 | [3] 0 | [4] 0 | [5] 0 | [6] 0 | [7] 0 | [8] 0 | [9] 0 | [10] 0 | [11] 0 | [12] 0 | [13] 0 | [14] 0 | [15] 0
